Drawing on PubChem BioAssay (NCI), this text covers growth for eight compounds.

About 83,000 compounds went through this panel and 20% of them were active in at least one assay; those are over-represented in the sample as a whole.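 Cell lines were cultured in 96-well plates, exposed to a single compound concentration, and assessed for percent growth 48 hours later.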 Values without a mark were called inactive. Activity calls are given as the source filed them. Rule for the calls: active = growth percent below 10; inactive = the rest.

Test systems include EKVX NSCLC; SN12C renal; UO-31 renal; TK-10 renal; ACHN renal; CAKI-1 renal; A498 renal; CCRF-CEM leukemia; MOLT-4 leukemia; SR leukemia; RPMI-8226 leukemia; OVCAR-8 ovarian; OVCAR-5 ovarian; OVCAR-4 ovarian; SK-OV-3 ovarian; IGROV1 ovarian; OVCAR-3 ovarian; NCI/ADR-RES ovarian.
Common to all, as to assay: NCI-60 one-dose screen, 48 h (100 = growth as untreated, 0 = no growth, -100 = all killed)
What all share (settings): 10 µM unless noted

As for `COc1ncc(-c2ccc3nccc(-c4ccnnc4)c3c2)cc1NS(=O)(=O)c1ccc(F)cc1F`, the growth is -7.55% (active) with EKVX NSCLC; 16.4% with SN12C renal; -25.7% (active) in the assay on UO-31 renal; -44.7% (active) with TK-10 renal; 15.3% with ACHN renal; -19.8% (active) with CAKI-1 renal. Further, the growth in the assay on A498 renal was -48.2% (active); in the assay with CCRF-CEM leukemia, 1.61% (active); in the assay with MOLT-4 leukemia, -11.9% (active); with SR leukemia, -16.9% (active); with RPMI-8226 leukemia it was -35.4% (active); in the assay with OVCAR-8 ovarian, -17% (active). The growth was 7.97% (active) with OVCAR-5 ovarian; -8.87% (active) in the assay on OVCAR-4 ovarian; -52.1% (active) in the assay on SK-OV-3 ovarian; -24.1% (active) in the assay on IGROV1 ovarian; -58% (active) with OVCAR-3 ovarian; -20% (active) in the assay with NCI/ADR-RES ovarian.
In the case of `CNC(=O)c1ccc(Nc2ncc(C(F)(F)F)c(NCc3nccnc3N(C)S(C)(=O)=O)n2)cc1`, the growth in the assay on EKVX NSCLC was -4.53% (active); in the assay with SN12C renal, 5.6% (active); in the assay with UO-31 renal, -6.92% (active); in the assay on TK-10 renal, -21.5% (active); in the assay on ACHN renal it was 3.54% (active); in the assay with CAKI-1 renal, 0.765% (active). In addition, the growth is -42.2% (active) in the assay with A498 renal; 4.49% (active) with CCRF-CEM leukemia; -9.42% (active) in the assay with MOLT-4 leukemia; -21.3% (active) with SR leukemia; -26.7% (active) in the assay on RPMI-8226 leukemia; -0.118% (active) with OVCAR-8 ovarian. Further, the growth with OVCAR-5 ovarian is 0.954% (active); in the assay on OVCAR-4 ovarian, 1.68% (active); with SK-OV-3 ovarian, -21.1% (active); in the assay on IGROV1 ovarian, 3.11% (active); in the assay with OVCAR-3 ovarian, 9.41% (active); in the assay with NCI/ADR-RES ovarian, 29.8%.
For the compound `Cc1cnc(NC(=O)Nc2cc(Br)c(C)cc2OC[C@@H]2CNCCO2)cn1`, the growth was 25.9% in the assay with EKVX NSCLC; 39.5% with SN12C renal; -12.3% (active) in the assay with UO-31 renal; 28.8% with TK-10 renal; 3.08% (active) in the assay with ACHN renal; 1.9% (active) in the assay with CAKI-1 renal. Besides, the growth with A498 renal was 18.1%; in the assay with CCRF-CEM leukemia, 4.56% (active); in the assay on MOLT-4 leukemia, 2.6% (active); in the assay on SR leukemia it was -18.5% (active); in the assay on RPMI-8226 leukemia it was 13%; in the assay with OVCAR-8 ovarian, 1.6% (active). The growth in the assay with OVCAR-5 ovarian was 36.6%; in the assay with OVCAR-4 ovarian, 45.6%; in the assay with SK-OV-3 ovarian, 32%; with IGROV1 ovarian, 30.5%; in the assay with OVCAR-3 ovarian, 22.2%; in the assay with NCI/ADR-RES ovarian it was 7.93% (active).
For `CCc1cnn2c(NCc3ccc[n+]([O-])c3)cc(N3CCCC[C@H]3CCO)nc12`, the growth with EKVX NSCLC is -11.2% (active); with SN12C renal it was 4.31% (active); in the assay with UO-31 renal, -7.4% (active); in the assay with TK-10 renal it was -16% (active); in the assay on ACHN renal, 2.95% (active); in the assay with CAKI-1 renal, 6.71% (active). For the same compound, the growth is -60.4% (active) in the assay on A498 renal; -0.938% (active) in the assay with CCRF-CEM leukemia; -9.3% (active) in the assay with MOLT-4 leukemia; -17.3% (active) with SR leukemia; -16.2% (active) in the assay with RPMI-8226 leukemia; -6.3% (active) in the assay with OVCAR-8 ovarian. The growth was 4.89% (active) in the assay with OVCAR-5 ovarian; -9.21% (active) in the assay on OVCAR-4 ovarian; -17.8% (active) in the assay with SK-OV-3 ovarian; 5.6% (active) in the assay with IGROV1 ovarian; 12.3% with OVCAR-3 ovarian; -0.875% (active) with NCI/ADR-RES ovarian.
For the compound `COc1cc(Nc2ncc(F)c(Nc3ccc4c(n3)N(COP(=O)(O)O)C(=O)C(C)(C)O4)n2)cc(OC)c1OC`, the growth is 32.7% in the assay with EKVX NSCLC; 22.8% in the assay with SN12C renal; -23.9% (active) in the assay on UO-31 renal; -43.8% (active) with TK-10 renal; 6.43% (active) in the assay with ACHN renal; -54.1% (active) in the assay on CAKI-1 renal. The growth in the assay with A498 renal is -70.9% (active); with CCRF-CEM leukemia it was 29.9%; in the assay on MOLT-4 leukemia it was 29.6%; with SR leukemia, 21.6%; in the assay on RPMI-8226 leukemia, 46.4%; in the assay with OVCAR-8 ovarian, 28.7%. Moreover, the growth is 17.6% with OVCAR-5 ovarian; 44.1% with OVCAR-4 ovarian; -41.4% (active) with SK-OV-3 ovarian; -17.6% (active) with IGROV1 ovarian; 43.4% with OVCAR-3 ovarian; 20.5% with NCI/ADR-RES ovarian.
For `COC(=O)c1ccc2c(C(=Nc3ccc(N(C)C(=O)CN4CCN(C)CC4)cc3)c3ccccc3)c(O)[nH]c2c1`, the growth with EKVX NSCLC was 94%; in the assay with SN12C renal, 44.8%; in the assay on UO-31 renal it was 9.57% (active); in the assay on TK-10 renal it was 46.5%; with ACHN renal it was 48.8%; in the assay on CAKI-1 renal, 51.8%. For the same compound, the growth was 21.7% with A498 renal; 40.4% in the assay on CCRF-CEM leukemia; 50.5% in the assay with MOLT-4 leukemia; 6.5% (active) with SR leukemia; 62.4% in the assay on RPMI-8226 leukemia; 53.2% with OVCAR-8 ovarian. The growth was 64.5% in the assay on OVCAR-5 ovarian; 68.5% with OVCAR-4 ovarian; 53.2% in the assay on SK-OV-3 ovarian; 33.6% in the assay with IGROV1 ovarian; 91.3% with OVCAR-3 ovarian; 82.2% in the assay with NCI/ADR-RES ovarian.
As to `CN(C)CCOC(=O)Nc1nc2ccc(Sc3ccccc3)cc2[nH]1`, the growth was 47.1% with EKVX NSCLC; 40.5% with SN12C renal; 31.5% in the assay with UO-31 renal; 49.4% in the assay with TK-10 renal; 46.2% with ACHN renal; 33.9% in the assay with CAKI-1 renal. Further, the growth in the assay on A498 renal is -3.9% (active); in the assay on CCRF-CEM leukemia, 22.4%; in the assay on MOLT-4 leukemia, 41%; in the assay with SR leukemia, 22%; in the assay on RPMI-8226 leukemia it was 19.2%; in the assay with OVCAR-8 ovarian, 39.4%. The growth in the assay with OVCAR-5 ovarian was 59.8%; in the assay with OVCAR-4 ovarian it was 73.4%; with SK-OV-3 ovarian, 33.6%; with IGROV1 ovarian, 44.9%; in the assay with OVCAR-3 ovarian, 22.8%; in the assay on NCI/ADR-RES ovarian, 18.1%.
Take `CC(C)(O)CC(=O)NCCn1ccc2ncnc(Nc3ccc(Oc4cccc(C(F)(F)F)c4)c(Cl)c3)c21`: the growth was 8.11% (active) in the assay on EKVX NSCLC; 12.4% with SN12C renal; -6.15% (active) in the assay with UO-31 renal; -30.3% (active) in the assay with TK-10 renal; 8.71% (active) in the assay on ACHN renal; 19.2% in the assay on CAKI-1 renal. Besides, the growth was -28.7% (active) in the assay with A498 renal; 7.97% (active) in the assay on CCRF-CEM leukemia; 7.32% (active) in the assay on MOLT-4 leukemia; 3.05% (active) in the assay with SR leukemia; 11% in the assay on RPMI-8226 leukemia; 3% (active) in the assay on OVCAR-8 ovarian. Besides, the growth is 3.46% (active) in the assay with OVCAR-5 ovarian; 25.6% in the assay with OVCAR-4 ovarian; -21% (active) with SK-OV-3 ovarian; -42.6% (active) with IGROV1 ovarian; 32.6% with OVCAR-3 ovarian; 9.15% (active) in the assay on NCI/ADR-RES ovarian.
